Experimental data as given in PubChem BioAssay.
The source made the active and inactive calls. Unless noted, how the calls were made is not given here.

How the values were obtained:
[1] = system: Wnt5a (protein binding on small-molecule microarray); experiment: small molecules binding Wnt5a protein – biophysical, small-molecule microarray, 635/667 nm fluorescence, primary screen (AID 1142); settings: 635 nm fluorescence, higher = more signal;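 further: fluorescence read at 667 nm with signal to noise per printed feature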
[2] = ATP-based viability of Huh7 replicon cells – cell-based, CellTiter-Glo luminescence, basal, 48 h, cytotoxicity control for HCV replication inhibitor project, primary screen (AID 1143); settings: higher = more signal, called active from +8 up or from −8 down;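 further: Huh7 hepatoma cells carrying a hepatitis C replication reporter with no stimulus; test concentration not given here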
[3] = Pseudomonas biofilm growth suppression – PAO1 strain, BacTiter-Glo luminescence, LB-PBS, primary screen (AID 1144); settings: P. aeruginosa PAO1 biofilm, 12 h, higher = more signal
[4] = basal CRE-LacZ reporter activity in PC12 – cell-based, unstimulated, primary screen (AID 1145); settings: no forskolin, luminescence, 4.5 h, higher = more signal, called active from +8 up or from −8 down
[5] = forskolin-driven CRE-LacZ activity in PC12 – cell-based, CRE-LacZ reporter, forskolin-stimulated, primary screen (AID 1146); settings: luminescence, 4.5 h, higher = more signal, called active from +8 up or from −8 down;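 further: PC12 cells with 6xCRE LacZ reporter stimulated by forskolin 10 µM; beta-galactosidase reporter signal reflecting CREB driven transcription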
[6] = molecular target: Streptavidin (Streptomyces avidinii) (UniProt P22629); experiment: compounds binding control protein streptavidin – biophysical, small-molecule microarray, 635/667 nm fluorescence, artefact control for SMM compound annotation, primary screen (AID 1147); settings: higher = more signal;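 further: signal reflects streptavidin binding to arrayed compounds as a control protein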
[7] = probe aInhba binding on compound microarray – biochemical, small-molecule microarray, 635/667 nm fluorescence, primary screen (AID 1148); settings: higher = more signal;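 further: score merges 667nm spot fluorescence with signal-to-noise for antibody binding to printed compounds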
Torsin-1A (Homo sapiens) [8] = molecular target: Torsin-1A (Homo sapiens) (UniProt O14656); experiment: TOR1A wild-type binding on microarray – cell lysate, small-molecule microarray, lysate, 635/667 nm, primary screen (AID 1149); settings: COS7 hTOR1A-WT lysate, 635 nm fluorescence, higher = more signal
Torsin-1A (Homo sapiens) [9] = molecular target: Torsin-1A (Homo sapiens) (UniProt O14656); experiment: torsin A mutant lysate binding on microarrays – cell lysate, small-molecule microarray, COS7 lysate, 635/667 nm fluorescence, primary screen (AID 1150); settings: COS7 hTOR1A mutant lysate, 635 nm fluorescence, higher = more signal;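 further: score pools 667 nm emission and signal to noise measuring lysate protein binding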
[10] = system: Sonic hedgehog protein (Shh); experiment: Sonic hedgehog microarray binding compounds – biochemical, small-molecule microarray, 635/667 nm fluorescence, primary screen (AID 1151); settings: 635 nm fluorescence, higher = more signal;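 further: Shh protein binding to compounds spotted on small-molecule microarray slides; score combines spot fluorescence intensity with signal-to-noise across triplicate slides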
[11] = optical density shifts of acrAB sulA E. coli – strain DRC41, OD650, 48 h, E. coli filamentation inducer project, primary screen (AID 1152); settings: higher = more signal, called active from +8 up or from −8 down;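 further: E. coli MC1000 strain DRC41 lacking acrAB efflux pump and sulA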
[12] = probe aLefty1 binding on compound microarray – biochemical, small-molecule microarray, 635/667 nm fluorescence, primary screen (AID 1153); settings: higher = more signal;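 further: score merges spot fluorescence with signal-to-noise ratio from the scanned slide images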
[13] = plasmodial surface anion channel blockers, osmotic lysis – cell-based, P. falciparum Indochina, OD700, 1 h, primary screen (AID 1154); settings: P. falciparum Indochina infected RBC osmotic lysis, higher = more signal, called active from +8 up or from −8 down
[14] = plasmodial surface anion channel blockers, osmotic lysis – cell-based, P. falciparum Indochina, OD700, 2 h, primary screen (AID 1155);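 further: lysis reports solute entry through the parasite surface anion channel PSAC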; settings: P. falciparum Indochina infected erythrocytes, higher = more signal, called active from +8 up or from −8 down
[15] = changes in parasitized red cell lysis, either direction – P. falciparum Indochina, OD700, 3 h, PSAC antagonist project, primary screen (AID 1156); settings: P. falciparum-infected erythrocytes, osmotic lysis, higher = more signal, called active from +8 up or from −8 down
[16] = plasmodial surface anion channel blockers, osmotic lysis – cell-based, P. falciparum Indochina, OD700, 18 h, primary screen (AID 1157); settings: P. falciparum Indochina infected erythrocytes, osmotic lysis OD700, 18 h; higher = more signal, called active from +8 up or from −8 down
[17] = S6 kinase pathway phospho-S6 level changes – cell-based, A549, cytoblot, luminescence, serum-stimulated, primary screen (AID 1158); settings: 5 h, higher = more signal;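 further: serum-stimulated A549 lung adenocarcinoma cells; signal is phosphorylated S6 detected by cytoblot immunostaining with HRP secondary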
[18] = molecular target: NADPH oxidase 2 (Homo sapiens) (UniProt P04839); experiment: compounds shifting NOX2 Amplex Red fluorescence – cell-based, HEK293-NOX2, PMA-stimulated, NOX inhibitor project, primary screen (AID 1159); settings: 45 min, higher = more signal, called active from +8 up or from −8 down; further: test concentration not given here
[19] = molecular target: NADPH oxidase 4 (Homo sapiens) (UniProt Q9NPH5); experiment: compounds shifting NOX4 Amplex Red fluorescence – cell-based, HEK293-NOX4, tetracycline-induced, NOX inhibitor project, primary screen (AID 1160); settings: HEK293-NOX4, Amplex Red H2O2 fluorescence, 45 min; higher = more signal, called active from +8 up or from −8 down
[20] = molecular target: NADPH oxidase 5 (Homo sapiens) (UniProt Q96PH1); experiment: compounds shifting NOX5 Amplex Red fluorescence – cell-based, HEK293-NOX5, NOX inhibitor project, primary screen (AID 1161); settings: HEK293-NOX5, ionomycin, 45 min, higher = more signal
NADPH oxidase 5 (Homo sapiens), sequence (Q96PH1 whole entry, looked up): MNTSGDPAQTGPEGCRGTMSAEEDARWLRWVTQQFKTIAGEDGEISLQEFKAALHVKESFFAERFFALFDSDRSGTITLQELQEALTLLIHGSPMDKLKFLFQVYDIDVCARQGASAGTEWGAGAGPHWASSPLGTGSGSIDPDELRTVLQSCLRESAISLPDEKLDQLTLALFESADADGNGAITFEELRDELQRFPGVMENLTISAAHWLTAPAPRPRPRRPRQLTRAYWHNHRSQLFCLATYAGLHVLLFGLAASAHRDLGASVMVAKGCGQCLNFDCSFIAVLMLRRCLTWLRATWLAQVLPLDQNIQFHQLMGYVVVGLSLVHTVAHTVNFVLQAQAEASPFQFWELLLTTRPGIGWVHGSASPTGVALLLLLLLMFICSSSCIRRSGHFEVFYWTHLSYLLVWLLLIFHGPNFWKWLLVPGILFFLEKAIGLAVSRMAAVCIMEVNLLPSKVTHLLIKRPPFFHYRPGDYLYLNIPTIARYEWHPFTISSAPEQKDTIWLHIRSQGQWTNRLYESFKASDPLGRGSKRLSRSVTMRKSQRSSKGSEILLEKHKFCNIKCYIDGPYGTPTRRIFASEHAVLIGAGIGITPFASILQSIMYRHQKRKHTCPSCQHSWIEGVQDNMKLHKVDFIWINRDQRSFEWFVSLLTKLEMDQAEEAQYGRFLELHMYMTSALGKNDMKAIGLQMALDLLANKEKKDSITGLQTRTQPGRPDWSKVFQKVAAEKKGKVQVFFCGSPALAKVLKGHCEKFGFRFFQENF

NADPH oxidase 4 (Homo sapiens), sequence (Q9NPH5 whole entry, looked up): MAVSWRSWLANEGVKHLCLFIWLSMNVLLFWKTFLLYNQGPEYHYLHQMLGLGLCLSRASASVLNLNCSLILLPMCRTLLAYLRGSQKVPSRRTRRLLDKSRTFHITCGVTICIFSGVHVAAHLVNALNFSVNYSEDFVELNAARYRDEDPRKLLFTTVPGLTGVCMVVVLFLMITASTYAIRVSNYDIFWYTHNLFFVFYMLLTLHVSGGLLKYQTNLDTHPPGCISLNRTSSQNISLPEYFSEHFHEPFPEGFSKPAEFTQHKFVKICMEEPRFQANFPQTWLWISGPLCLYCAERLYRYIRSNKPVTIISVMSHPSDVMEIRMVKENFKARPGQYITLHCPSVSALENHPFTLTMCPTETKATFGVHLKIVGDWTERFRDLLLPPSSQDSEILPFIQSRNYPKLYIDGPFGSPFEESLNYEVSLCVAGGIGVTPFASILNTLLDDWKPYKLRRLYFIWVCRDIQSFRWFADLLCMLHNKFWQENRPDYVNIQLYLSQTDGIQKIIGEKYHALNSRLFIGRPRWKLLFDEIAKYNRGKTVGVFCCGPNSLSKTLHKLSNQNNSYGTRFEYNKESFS
Torsin-1A (Homo sapiens), sequence (O14656 whole entry, looked up): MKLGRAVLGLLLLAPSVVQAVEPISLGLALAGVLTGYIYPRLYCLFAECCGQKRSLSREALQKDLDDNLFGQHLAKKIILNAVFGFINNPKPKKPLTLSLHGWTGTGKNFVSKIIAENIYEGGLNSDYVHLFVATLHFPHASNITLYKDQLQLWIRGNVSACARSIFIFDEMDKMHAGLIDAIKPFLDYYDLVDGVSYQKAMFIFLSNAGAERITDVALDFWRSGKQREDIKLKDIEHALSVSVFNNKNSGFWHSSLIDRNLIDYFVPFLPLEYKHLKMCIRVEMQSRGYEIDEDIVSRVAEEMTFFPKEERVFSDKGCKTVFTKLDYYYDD
NADPH oxidase 2 (Homo sapiens), sequence (P04839 whole entry, looked up): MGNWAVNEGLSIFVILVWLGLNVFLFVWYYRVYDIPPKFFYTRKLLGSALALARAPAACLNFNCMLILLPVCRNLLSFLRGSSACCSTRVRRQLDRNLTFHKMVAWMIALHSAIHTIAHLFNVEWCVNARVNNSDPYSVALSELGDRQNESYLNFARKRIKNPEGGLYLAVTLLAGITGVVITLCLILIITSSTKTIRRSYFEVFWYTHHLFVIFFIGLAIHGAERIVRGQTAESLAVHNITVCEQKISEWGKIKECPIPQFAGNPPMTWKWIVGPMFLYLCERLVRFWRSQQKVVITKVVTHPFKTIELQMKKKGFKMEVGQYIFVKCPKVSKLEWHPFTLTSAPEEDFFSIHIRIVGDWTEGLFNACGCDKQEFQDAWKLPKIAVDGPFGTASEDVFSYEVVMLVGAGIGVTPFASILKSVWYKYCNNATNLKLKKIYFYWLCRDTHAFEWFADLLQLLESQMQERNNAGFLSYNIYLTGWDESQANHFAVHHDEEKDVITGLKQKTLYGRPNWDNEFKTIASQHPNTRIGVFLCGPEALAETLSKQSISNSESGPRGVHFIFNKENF
Streptavidin (Streptomyces avidinii), sequence (P22629 whole entry, looked up): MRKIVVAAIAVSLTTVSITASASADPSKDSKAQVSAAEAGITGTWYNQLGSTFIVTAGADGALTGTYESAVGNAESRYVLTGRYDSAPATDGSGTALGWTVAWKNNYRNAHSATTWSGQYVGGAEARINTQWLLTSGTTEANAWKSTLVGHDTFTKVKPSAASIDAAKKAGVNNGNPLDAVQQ

Row | SMILES | composite z-score [1] | z-score [2] | z-score [3] | z-score [4] | z-score [5] | composite z-score [6] | composite z-score [7] | composite z-score (Torsin-1A (Homo sapiens) [8]) | composite z-score (Torsin-1A (Homo sapiens) [9]) | composite z-score [10] | z-score [11] | composite z-score [12] | z-score [13] | z-score [14] | z-score [15] | z-score [16] | z-score [17] | z-score [18] | z-score [19] | z-score [20]
1 | COCCCNC(=O)[C@@]1(c2ccc([N+](=O)[O-])cc2)CC(=O)N(C2CCCCC2)[C@@H]1c1ccc(CO)cc1 | -0.155 | -1.72 (inactive) | 0.0997 (inactive) | -0.269 (inactive) | 0.207 (inactive) | -0.826 | -0.417 | 0.661 | -0.699 | -0.256 | 0.857 (inactive) | -0.602 | 1.93 (inactive) | 0.349 (inactive) | 1.76 (inactive) | 0.499 (inactive) | -0.203 | 0.929 (inactive) | 0.721 (inactive) | 0.537
2 | CC(C)C[C@@H]1NC(=O)[C@H]2C[C@@H](C(=O)NCCCCCC[N+](C)(C)C)[C@@H](c3ccc(O)cc3)N2C1=O | -0.266 | -0.0365 (inactive) | -0.337 (inactive) | -0.122 (inactive) | -0.281 (inactive) | -0.308 | -0.0719 | 0.87 | 0.951 | 1.7 | 0.706 (inactive) | 0.0502 | 1.8 (inactive) | 0.459 (inactive) | -3.67 (inactive) | 0.0558 (inactive) | -0.496 | 1.04 (inactive) | 1 (inactive) | -0.306
3 | CCCC=C(CCC)[C@@H](NS(=O)(=O)c1ccc(-c2ccccc2)cc1)c1ccc(C(=O)OC)cc1 | -0.228 | -3.56 (inactive) | -0.308 (inactive) | -0.182 (inactive) | -0.289 (inactive) | 0.111 | -0.0791 | -0.269 | -0.383 | -0.948 | -2.25 (inactive) | -0.202 | 0.757 (inactive) | -0.515 (inactive) | 0.248 (inactive) | -1.71 (inactive) | 2.45 | -4.5 (inactive) | -4.82 (inactive) | -2.09
4 | COC(=O)Cn1c(C(=O)N2CCCC2)cc2c1C[C@H]1CN(C(=O)c3ccccc3)[C@@](Cc3ccccc3)(C(=O)OC)[C@@H]21 | -0.0963 | -0.259 (inactive) | -0.195 (inactive) | -0.572 (inactive) | -0.402 (inactive) | 0.344 | 0.158 | -0.531 | -0.0683 | -1.04 | -0.406 (inactive) | 0.257 | 1.54 (inactive) | 0.104 (inactive) | 0.16 (inactive) | 0.469 (inactive) | 0.136 | 0.489 (inactive) | 0.217 (inactive) | -2.54
